Screening data (PubChem)
Menin-MLL TR inh = menin-MLL binding inhibition, Texas Red mutant peptide. O00255. AID 1768. Menin + Texas Red MLL mutant peptide, fluorescence polarization. 270,000 compounds, 0.23% hits. Potency, µM (series often up to 61.6 µM), without a hit: at the highest dose FP activity change, negative = inhibition, hits mostly inhibitors; active means well fitted inhibition curve with a large enough effect in the polarisation, with a control signal flat, not every such curve was filed as active; inconclusive means small, poorly fitted or top-dose-only effect, or effect the other way, or a change in a side signal; inactive means no such curve, though single readings can be large or run the other way; the % refers to the polarisation; further: potency means the concentration at half of the fitted maximal effect; % of control where 0% means no effect
Target sequence (O00255 whole entry, looked up): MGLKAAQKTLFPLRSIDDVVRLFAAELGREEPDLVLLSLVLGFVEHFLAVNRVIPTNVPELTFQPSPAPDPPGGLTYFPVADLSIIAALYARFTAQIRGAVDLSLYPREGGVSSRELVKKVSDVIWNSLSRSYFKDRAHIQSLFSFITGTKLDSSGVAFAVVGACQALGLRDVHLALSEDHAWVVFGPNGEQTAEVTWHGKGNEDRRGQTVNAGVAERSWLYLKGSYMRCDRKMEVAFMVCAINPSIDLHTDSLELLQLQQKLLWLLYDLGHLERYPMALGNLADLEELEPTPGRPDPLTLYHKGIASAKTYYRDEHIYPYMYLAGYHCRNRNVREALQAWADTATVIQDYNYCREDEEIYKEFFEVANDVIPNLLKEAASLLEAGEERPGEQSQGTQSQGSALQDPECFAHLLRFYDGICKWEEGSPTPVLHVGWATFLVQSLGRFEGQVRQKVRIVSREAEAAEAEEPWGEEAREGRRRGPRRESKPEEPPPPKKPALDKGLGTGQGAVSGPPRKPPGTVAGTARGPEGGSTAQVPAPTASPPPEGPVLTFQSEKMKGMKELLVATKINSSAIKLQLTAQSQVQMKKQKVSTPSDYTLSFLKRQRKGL
Epigenetic derep = derepresses silenced GFP reporter in murine cells; murine LDR cells, GFP reporter derepression, 30 h; Potency, µM (series often up to 53.9 µM), for the others: at the top dose GFP activation, hits mostly activators; 280,000 compounds, 0.2% hits; AID 1865; active means well fitted activation curve with a large enough effect; inconclusive means small, poorly fitted or top-dose-only effect; further: potency means the concentration at half of the fitted maximal effect; % of control where 0% means no effect; nearly all actives have a fitted effect of over 60% in size
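Murine LDR cells carrying a silenced, genomically integrated CMV-driven GFP reporter were exposed to compound for 30 hours at 37 C. After PBS washes, GFP-positive cells (20–120 um objects) were counted by laser-scanning microplate cytometry.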
MLL CXXC-DNA inh = blocks binding of human MLL CXXC domain to DNA. Q03164. MLL-CXXC / FITC-HOXA9 DNA fluorescence polarization. Potency, µM (series often up to 115 µM), for inactives: at the highest dose activity change, negative = inhibition, hits mostly inhibitors. 290,000 compounds, 0.037% hits. AID 2662; active means well fitted inhibition curve with a large enough effect in the polarisation, with a control signal flat, not every such curve was filed as active; inconclusive means small, poorly fitted or top-dose-only effect, or effect the other way, or a change in a side signal; inactive means no such curve, though single readings can be large or run the other way; the % refers to the polarisation; further: potency means the concentration at half of the fitted maximal effect
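Fluorescence polarization: 7 uM MLL-CXXC (stock) preincubated 5 min with compounds, then 50 nM fluorescein-HOX-A9 DNA (stock) added; 30 min ambient. Buffer 50 mM Tris-HCl pH 7.5, 50 mM NaCl, 1 mM DTT, 0.05% BSA.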
Lamin A splicing = changes lamin A minigene splicing in HeLa cells; HeLa LMNA splicing GFP/RFP minigene ratio, 48 h; Potency, µM (series often up to 46.1 µM), for the others: at the top dose ratio change, negative = inhibition, usual class: inhibitors; 200,000 compounds, 0.01% hits; AID 1487; active means well fitted inhibition curve with a large enough effect in the signal ratio, with a control signal flat, not every such curve was filed as active; inconclusive means small, poorly fitted or top-dose-only effect, or effect the other way, or a change in a side signal; the % refers to the signal ratio; further: potency means the concentration at half of the fitted maximal effect; on the % scale 0 is the no-effect control and ±100 the full control effect
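Read-out is the ratio of GFP to DsRed2 object intensity, acquired by 488 nm laser-scanning cytometry on HeLa lamin A-EGFP minigene reporter cells. Compound incubation 48 hrs at 37 °C in Opti-MEM with 2% FBS; DMSO 0.5% final.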
Menin MLL FP FL = menin-MLL binding inhibition, fluorescein peptide. Fluorescence polarization, fluorescein-MLL peptide displacement from menin. FP activity change, % at 61.4 µM. 290,000 tested, under 10 active. AID 1766; active means well fitted curve in the direction sought with a large enough effect in the polarisation, not every such curve was filed as active; inconclusive means small, poorly fitted or top-dose-only effect, or effect the other way, or a change in a side signal; inactive means no such curve, though single readings can be large or run the other way; the % refers to the polarisation; further: % of control where 0% means no effect
* hit, by the source's call; ? = inconclusive; . = no result given; [ ] = remark or other dose. Hits are enriched below; roughly 0.26% of the tested compounds scored in any of these assays.

SMILES	Menin-MLL TR inh	Epigenetic derep	MLL CXXC-DNA inh	Lamin A splicing	Menin MLL FP FL
CCOC(=O)NNc1ccc2nonc2c1[N+](=O)[O-]	.	-1%	40µM*	.	-2
CCCCCCCCOc1c(OC)cc(/C=C/C(=O)N2CCN(c3ccc(C)c(C)c3)CC2)cc1OC	?	.	.	.	-1
O=C1C(=Cc2cccn2-c2ccc(O)cc2)C(=O)c2ccccc21	?	22µM*	?	2%	?
O=C1S/C(=C\c2ccc(N3CCOCC3)o2)C(=O)N1Cc1ccc(F)cc1	?	3.5µM*	?	?	?
CCOC(=O)/C=c1\s/c(=C\c2ccc(C)cc2)c(=O)n1CC(=O)NCc1ccco1	-1%	?	13%	1%	11
O=C(O)CSc1cccc2cccnc12	1%[11.7 µM]	18µM*	-9%	10%	2
CC[C@H](C)[C@H](N)C(=O)N[C@H]1CCC(=O)NCC(C(=O)N[C@@H](Cc2ccc(O)cc2)C(=O)N[C@@H](CCCNC(=N)N)C(=O)N[C@@H](CC(C)C)C(=O)N[C@@H](CCCNC(=N)N)C(=O)N[C@@H](Cc2ccc(O)cc2)C(N)=O)NC(=O)[C@@H]2CCCN2C(=O)[C@@H](NC(=O)[C@@H](N)[C@@H](C)CC)CCC(=O)NCC(C(=O)N[C@@H](Cc2ccc(O)cc2)C(=O)N[C@@H](CCCNC(=N)N)C(=O)N[C@@H](CC(C)C)C(=O)N[C@@H](CCCNC(=N)N)C(=O)N[C@@H](Cc2ccc(O)cc2)C(N)=O)NC(=O)[C@@H]2CCCN2C1=O (stereo partly drawn)	?	.	.	.	-25
O=C(CNCC1CCCO1)Nc1ccc(N2CCCCCC2)cc1 (stereo not drawn)	14µM*	1%	8%	-6%	2
O=C(NCCCN1CCOCC1)c1cc(-c2cccs2)on1	-2%	14µM*	2%	?	5
CCCCS(=O)(=O)N1CCc2nc(-c3ccc(OC)cc3C)c3c(c2C1)CO[C@@H](c1ccccc1)C3	-3%[11.7 µM]	.	.	?	7[11.7 µM]
CC(=O)NN1C(=O)/C(=C2/Sc3ccc(Cl)cc3N2C)SC1=S	35µM*	.	-3%	.	20
C=CC1=C2C=C(C3CC3)N(Cc3ccc4c(c3)OCO4)C=C2C(=O)C(C)(OC(=O)c2ccco2)C1=O (stereo not drawn)	-14%[11.7 µM]	.	.	?	10[11.7 µM]
C#C[C@]1(O)CC[C@H]2C3CCC4=Cc5oncc5CC4(C)C3CCC21C (stereo partly drawn)	6%	0%	0%	?	3
CC(C)[C@@H]1NC(=O)[C@H](CCCCN)NC(=O)[C@@H](Cc2c[nH]c3ccccc23)NC(=O)[C@H](Cc2ccc(O)cc2)NC(=O)[C@@H](NC(=O)[C@H](N)Cc2ccccc2)CSSC[C@@H](C(=O)N[C@@H](Cc2c[nH]c3ccccc23)C(N)=O)NC1=O	3%	.	.	.	0
CCCCc1cc2c(cn1)=C(OC(=O)c1ccco1)C(C)(OC(=O)CC)C(=O)C=2 (stereo not drawn)	11%[11.7 µM]	.	.	-8%[9.22 µM]	0[11.7 µM]
CCOC(=O)CCN1CCN(C(=O)c2ccc(-n3c(=O)c(=O)[nH]c4ccccc43)cc2)CC1	.	-4%	.	.	.
C=CCN1C(=O)/C(=C\C=C2\N(C)c3ccccc3C2(C)C)SC1=S	?	5µM*	?	-4%	?
COc1ccc(-c2cc(C(F)(F)F)nc(S(=O)(=O)CCCC(=O)Nc3cc(C)on3)n2)cc1OC	0%	0%	?	4µM*	-3
CCOC(=O)c1cc2c(=O)n3ccccc3nc2n(Cc2ccco2)c1=NC(=O)c1cccc(Br)c1	.	-1%	.	9%[46 µM]	.
COCCn1c(=O)cnc2cnc(N3CCN(C)CC3)nc21	35µM*	.	.	3%	-25
COc1ccc(NC(=O)N2CCc3nc(-c4ccccc4)c4c(c3C2)CO[C@@H](C)C4)cc1	-9%[11.7 µM]	.	.	0%[9.22 µM]	-4[11.7 µM]
N=c1n(CC(=O)c2ccc([N+](=O)[O-])cc2)c2ccccc2n1Cc1ccc(Cl)cc1	3%	16µM*	30%	-4%	2
CCN(CC)c1ccc2nc3c(=O)n(C)c(=O)n(C)c3nc2c1	.	13µM*	.	.	.
COC(=O)C1=C(C(=O)OC)[C@@H]2N(C)c3ccccc3[C@@]23C[C@@H](CO)N(C(=O)c2ccco2)C3=N1	5%[11.7 µM]	.	.	-23%[9.22 µM]	-1[11.7 µM]
CC1CCCCN1S(=O)(=O)c1ccc(C(=O)Nc2ccccc2-c2nc3ccccc3[nH]2)cc1 (stereo not drawn)	.	3%	22%	-18%	.
SMILES	Menin-MLL TR inh	Epigenetic derep	MLL CXXC-DNA inh	Lamin A splicing	Menin MLL FP FL
Cc1ccc(F)cc1-c1ccc(C(=O)N=C(N)N)o1	5%	.	.	.	-1
CCCCC(=O)NC(c1ccccc1OC)c1ccc2cccnc2c1O (stereo not drawn)	.	3.5µM*	-26%	.	0
O=C(NCc1ccco1)c1cccn2c(=O)c3cc4ccccc4cc3nc12	14%	16µM*	5%	1%	-14
Cc1nn2c(NCc3ccccn3)c3c(nc2c1-c1ccccc1)CCC3	.	22µM*	-8%	.	-1
COc1ccc(N2CCN(CC(O)COC(c3ccc(F)cc3)c3ccc(F)cc3)CC2)cc1 (stereo not drawn)	18µM*	.	24%	.	-14
O=[N+]([O-])c1ccc(/C=C/C2=NN(c3ccccc3)C(c3ccco3)C2)cc1 (stereo not drawn)	?	0.79µM*	?	?	?
N#C/C(=C\c1ccc(N2CCOCC2)o1)c1nc2ccccc2[nH]1	?	13µM*	?	33%	?
CCCCNC(=O)c1ccc(Cc2nc3ccccc3[nH]2)cc1	.	-2%	.	.	.
CCCCCCCCCCCCCCCCCC(=O)NCCc1ccc(O)c(O)c1	?	11µM*	.	.	3
O=C(/C=C/c1ccc2c(c1)OCO2)c1cccs1	-3%[24.8 µM]	12%	.	.	?
COc1ccc(-c2cc(C(=O)N/N=C/c3ccc(OC)c(OC)c3)[nH]n2)cc1	.	-6%	.	.	.
O=C(N/N=C\c1cn(-c2ccccc2)nc1-c1ccccc1)c1ccc(Br)o1	32µM*	-3%	21%	?	-1
COc1cc2nc(=S)n3[nH]c(CCn4nc(C)cc4C)nc3c2cc1OC	28%	5µM*	-19%	-2%	2
N#CCCn1c(=O)c(-c2ccc(Cl)cc2)nc2cnc(Nc3ccccc3)nc21	10µM*	.	.	?	?
C[C@H]1Cc2c(COc3ccccc3)nc3c(c2CO1)CN(C(=O)c1ccco1)CC3	-10%[11.7 µM]	.	.	6%[9.22 µM]	2[11.7 µM]
Cc1noc(C)c1-c1nc(NCc2ccccc2)c2ccccc2n1	49%	.	.	?	0
Cc1ccc([N+](=O)[O-])cc1N/C=C1\CCCCC1=O	19%	3.5µM*	?	.	4
COc1ccc2oc(-c3ccc(O)cc3)cc(=O)c2c1	33%	0%	.	.	?
CCN(c1cccc(C)c1)S(=O)(=O)c1ccc(O)c(C(=O)O)c1	.	1%	.	.	.
COc1ccc(N(CC(O)Cn2c3ccccc3c3ccccc32)S(=O)(=O)c2ccccc2)cc1 (stereo not drawn)	25µM*	-1%	28%	16%[0.0737 µM]	-2
COc1c(-c2coc3cc4c(cc3c2=O)CC(O)C(C)(C)O4)ccc2c1C=CC(C)(C)O2 (stereo not drawn)	-3%	-1%	.	.	-5
CCOc1ccc(C(=O)c2cn(CC(=O)Nc3ccc(Cl)cc3)c3cc4c(cc3c2=O)OCCO4)cc1	.	2%	.	.	.
COC(=O)[C@H](Cc1ccccc1)NC(=O)[C@@H](C)CO	-3%[11.7 µM]	0%[10.1 µM]	.	.	3[11.7 µM]
